Bioassay records: PubChem, National Center for Advancing Translational Sciences (NCATS)
Shown are actives, neighbours in structure and some others; about 7.4% of the full set was active somewhere.
FLuc modulator: counter-screen for miR-21 project: firefly luciferase inhibitors or activators. actives 6.9% (n = 360,000). Potency, µM (titrated, usually from 57.5 µM), inactives show at the highest dose activity change, negative = inhibition, hits mostly inhibitors. purified FLuc, Km substrates, luminescence inhibition. AID 588342;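 further: plate controls were vehicle for no effect and reference inhibitor for full effect; nearly all actives have a fitted effect of over 55% in size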
Target sequence (P08659 whole entry, looked up): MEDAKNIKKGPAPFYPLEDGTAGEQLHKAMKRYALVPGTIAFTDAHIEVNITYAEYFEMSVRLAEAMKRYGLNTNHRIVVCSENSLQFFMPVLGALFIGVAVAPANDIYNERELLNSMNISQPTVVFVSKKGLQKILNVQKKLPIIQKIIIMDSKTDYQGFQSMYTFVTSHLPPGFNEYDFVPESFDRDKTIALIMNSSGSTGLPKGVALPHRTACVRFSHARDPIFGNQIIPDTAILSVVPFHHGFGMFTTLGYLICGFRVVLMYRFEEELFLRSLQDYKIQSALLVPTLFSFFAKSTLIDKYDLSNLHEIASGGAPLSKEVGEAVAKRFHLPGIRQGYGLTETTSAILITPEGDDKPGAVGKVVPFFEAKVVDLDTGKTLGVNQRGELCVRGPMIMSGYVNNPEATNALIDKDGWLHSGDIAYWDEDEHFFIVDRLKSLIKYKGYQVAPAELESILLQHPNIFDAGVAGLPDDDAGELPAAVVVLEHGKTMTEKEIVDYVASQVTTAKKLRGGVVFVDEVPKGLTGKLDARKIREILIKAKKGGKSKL
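Biochemical qHTS of compounds, final roughly 60 µM downward over six points, against 10 nM purified firefly luciferase using Km concentrations of substrates (10 uM D-luciferin, 10 uM ATP) in Tris acetate pH 7.5 buffer; luminescence output.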
NPC1 promoter act: NPC1 promoter activation. Potency, µM (highest dose often 9.22 µM), without a hit: at the top dose activation, usual class: activators. Huh7 NPC1 promoter luciferase reporter, 24 h. actives 2.4% (n = 320,000); further: % of control where 0% means no effect; nearly all actives have a fitted effect of over 60% in size
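In 1536-well qHTS, Huh7 cells harboring an NPC1 promoter–luciferase construct received compound for 24 h; activation was quantified by luminescence following luciferase reagent addition.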
Rab9 promoter act: Rab9 promoter activation; Huh7 Rab9 promoter-luciferase reporter, luminescence, 24 h; Potency, µM (titrated, usually from 9.22 µM), without a hit: at the highest dose activation, negative = inhibition, most hits filed as activators; actives 2.8% (n = 320,000); AID 485297; further: % of control where 0% means no effect; nearly all actives have a fitted effect of over 60% in size
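Stable Rab9-luc Huh7, 1500 cells/well, 2 h settle; cmpd in DMSO, 24 h, 37 °C/5% CO2; luciferase reagent 10 min RT; luminescence.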
ELG1 genotoxic: induces genotoxicity in HEK293T cells with luciferase-tagged ELG1; actives 1.3% (n = 330,000); Potency, µM (top dose mostly 46 µM), without a hit: at the highest dose activity change, positive = activation, most hits filed as activators; AID 504466; HEK293T ELG1-luciferase reporter, luminescence, 16 h; further: % of control where 0% means no effect; nearly all actives have a fitted effect of over 60% in size
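HEK293T cells expressing luciferase-tagged ELG1 were treated with compound or DMSO for 16 hr at 37°C. Luciferase activity was then read after 30 min with ONE-Glo at room temperature; rising signal flags genetic stress.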
SMN2 splice up: increases expression of the SMN2 splice variant; HEK293 SMN2-luciferase splicing reporter, luminescence, 30-36 h; Potency, µM (doses to about 46.1 µM), for the others: top-dose activity change, positive = activation, most hits filed as activators; actives 2.8% (n = 210,000); further: % of control where 0% means no effect; nearly all actives have a fitted effect of over 55% in size
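HEK293 cells carry an SMN2 […]–luciferase reporter in which exon 7 inclusion puts luciferase in frame. Cells were plated 10-12 h before compound addition, then incubated 30-36 h at 37C. ONE-Glo luminescence was read; sodium butyrate at 4.5 mM final served as control.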
Starred values were filed as active, the others as inactive; ? = inconclusive; . = no result given; [ ] = another dose, or the depositor's remark. The call rests on the fitted dose curve; in most records, active means well fitted curve in the direction sought with a large enough effect; inconclusive means small, poorly fitted or top-dose-only effect, or another doubt; inactive means no such curve, though single readings can be large; an effect the other way counts as inactive or inconclusive. Potency means the concentration at half of the fitted maximal effect.

SMILES | FLuc modulator | NPC1 promoter act | Rab9 promoter act | ELG1 genotoxic | SMN2 splice up
COC(=O)c1ccccc1NC(=O)NCCc1c(C)nn(C)c1C | -8.5% | . | . | . | .
Cc1cccc(-c2noc(-c3ccccc3C(=O)NCC3CCCO3)n2)c1 (stereo not drawn) | 10.7µM* | ? | 15.2% | 1.3% | 10.8%
Brc1ccc(OCc2cn3ccccc3n2)cc1 | 2.69µM* | 1.58µM* | 0.631µM* | ? | 10µM*
COC(=O)N/N=C/c1cccc(OC(=O)c2ccc3c(c2)OCO3)c1 | 16.9µM* | -2.4% | -0.4% | -1.3% | .
CC(=O)NCCN=C(C)c1sc2ccccc2c1O | ? | ? | ? | 11.2% | ?
O=C(Nc1c2c(nn1-c1ccc(Cl)cc1)CS(=O)(=O)C2)c1cccc(F)c1 | 0.9% | . | . | . | .
O=C(Cn1cc(S(=O)(=O)Cc2cccc(Cl)c2)c2ccccc21)Nc1ccccc1C(F)(F)F | 1.5% | . | . | . | .
COc1cc2cc(C#N)c(SCC(=O)N3CCOCC3)nc2cc1OC | -1.3% | 14.4% | 4.4% | 8.6% | 12.6µM*
CCN(CC)c1cc(-c2ccccc2)ncn1 | ? | 2.5% | 21.4% | 7.1% | -3.8%[1.84 µM]
CCN1CCc2c(sc(-n3cccc3)c2C(C)NC(=O)Nc2ccc(C(=O)OC)cc2)C1 (stereo not drawn) | 1.5% | . | . | . | .
CCn1nc(C)c2c(-c3ccccc3)cc(=O)n(C(C)C(=O)Nc3ccc(OC)c(OC)c3)c21 (stereo not drawn) | -2.6% | . | . | . | .
C/C(=N/Oc1nc(C)cc(C)n1)c1ccc(Cl)cc1Cl | 7.0% | -1.0% | -0.9% | -0.6% | -14.1%
CCN(CC)C(=O)c1cccc(-c2ccc(OC)cc2)c1 | ? | 9.3% | 10.9% | ? | 6.3%
CC(C)Cn1c(-c2cccc(Br)c2)nc2ccccc21 | -17.2% | . | . | . | -11.5%
COc1ccccc1CN1CCCC2(CCN(C(=O)c3ccncc3)CC2)C1 | . | . | . | . | -18.6%
CC(C)c1ccc2oc(-c3ccc(NC(=O)c4cc5ccccc5o4)cc3)nc2c1 | -2.3% | . | . | . | -23.3%
O=C(O)c1ccc(-n2cc(C(=O)c3ccccc3O)cn2)cc1 | 15.1µM* | 9.7% | 11.6% | -11.7% | .
O=C(Nc1ccc(N2CCOCC2)cc1)c1ccc(Br)o1 | 4.26µM* | 0.447µM* | 0.282µM* | ? | .
Cc1ccc(-n2nnc3ccccc3c2=O)cc1C | 1.7%[2.3 µM] | ? | 3.55µM* | ? | 14.1µM*
Nc1c(C(=O)N2CCOCC2)sc2nc3c(cc12)CCCC3 | 0.477µM* | 0.355µM* | 0.112µM* | 0.58µM* | .
COc1ccc(CCN2C(=O)c3[nH]nc(-c4ccccc4O)c3C2c2ccccc2)cc1 (stereo not drawn) | 2.9% | . | . | . | -9.0%
COc1ccc(OC)c(NC(=O)c2cn(CC(C)C)c(=O)c3cc(OC)c(OC)cc23)c1 | -0.1% | . | . | . | -4.6%
O=C(CSc1ccccn1)Nc1ccc(Cl)c([N+](=O)[O-])c1 | ? | -6.7% | 1.7% | 0.7% | -1.4%
O=C(Nc1nc(-c2ccccc2)cs1)C1CCCO1 (stereo not drawn) | 23.9µM* | ? | 25.8% | ? | ?
CCOC(=O)c1scc(-c2ccc(C)cc2)c1S(=O)(=O)N1CCN(c2ccccc2F)CC1 | -9.6% | . | . | . | .
SMILES | FLuc modulator | NPC1 promoter act | Rab9 promoter act | ELG1 genotoxic | SMN2 splice up
Cc1ccc(SCc2cc(=O)n3ccsc3n2)c(C)c1 | 15.1µM* | ? | 3.16µM* | ? | 12.6µM*
O=C(Nc1cccc(-c2nn[nH]n2)c1)c1ccc(Br)s1 | 12µM* | 0.8% | 27.0% | -1.3% | .
Cc1ccc(Nc2nc(-c3cccnc3)cs2)cc1C | 0.849µM* | ? | ? | 2.31µM* | .
CC(=O)CSc1nc2c(c(=O)[nH]c(=O)n2C)n1Cc1cccc(Br)c1 | 1.2% | -1.5% | -0.1% | 20.6µM* | .
CCc1nnc(NS(=O)(=O)c2ccc(NC(=O)Nc3ccc(OC)cc3)cc2)s1 | ? | -5.2% | -0.7% | -6.6% | .
Clc1ccc(-c2nnc(NC3=NCCCCC3)o2)cc1 | 0.426µM* | 0.355µM* | 0.316µM* | ? | ?
Nc1ccc2ncccc2c1 | -10.7% | 13.3% | 4.7% | 4.0% | ?
Cc1c(C(=O)Nc2cccc([N+](=O)[O-])c2)csc1-c1ccccc1 | 0.849µM* | 0.708µM* | 1.26µM* | ? | 28.2µM*
N#Cc1ccccc1-c1csc(N2CCC(C(N)=O)CC2)n1 | -18.8% | . | . | . | .
